The whole screen tested about 2,500 compounds, of which about 1,100 (44%) were called active. So high a share suggests a set chosen from earlier hits. Some of the results follow. Unmarked numbers belong to inactive results.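 How the source made its calls: active means inhibition above 50% at 4 µM in the single-point screen; inactive means inhibition of 50% or less.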
Test: blockers of TNF-a NF-kB luciferase induction – cell-based, HEK293T NF-kB-Luc, luminescence, selectivity assay for NOD1/NOD2 signaling inhibitor project, primary screen (AID 1852)
Conditions: TNF-a induced, 14 h, at 4 µM, stronger effect = higher value

Row | SMILES | inhibition
1 | COc1ccc2cc3c(N)nn(C(=O)Cc4ccccc4OC)c3nc2c1 | 91% (active)
2 | C=C(C(=O)c1ccccc1)C(C(=C)C(=O)c1ccccc1)c1ccc(OC)cc1 | 62.5% (active)
3 | COCCCNC(=O)c1sc2ncnc(N3CCc4ccccc4C3)c2c1C | 44.9%
4 | CCCCCCc1cc2cc(-c3nnc(-c4ccccc4O)o3)c(=O)oc2cc1O | 22.1%
5 | Cc1ccc(-c2ccc(=O)n(Cc3ccc(F)cc3)n2)cc1 | -22.8%
6 | CCOc1ccc(Nc2nc(N)nc(CCl)n2)cc1 | 65.6% (active)
7 | CCn1cc([N+](=O)[O-])c(C(=O)N2N=C(c3ccc(OC)cc3OC)CC2c2ccccc2O)n1 (centres undefined) | 86.6% (active)
8 | Cc1cc(C(=O)CSc2nc3ccccc3c(=O)n2C)c(C)n1Cc1ccc2c(c1)OCO2 | 69.5% (active)
9 | COc1ccc(C(C(=O)NC2CCCCC2)N(C(=O)CCl)c2cccc(Cl)c2)cc1 (centres undefined) | 60.8% (active)
10 | NC(=O)c1nsc(C(=O)N(c2ccccc2)C(C(=O)NCc2ccc(F)cc2)c2ccco2)c1N (centres undefined) | -11.7%
11 | CCN(CC)S(=O)(=O)c1cccc(C(=O)Nc2nc3cc4c(cc3s2)OCCO4)c1 | 22%
12 | O=C(NCc1cccs1)c1nc2c(nnn2Cc2ccccc2Cl)c(=O)[nH]1 | 98.2% (active)
13 | CCOc1ccc(-c2csc(/C(C#N)=C\c3ccc(O)c([N+](=O)[O-])c3)n2)cc1 | 0.4%
14 | Cc1nc(C2CCC3C4CCC5=CC(=O)CC[C@]5(C)C4CC[C@]23C)cs1 (some centres undefined) | 34.9%
15 | O=C1c2ccccc2S(=O)(=O)N1Cc1nc2ccccc2s1 | 53.2% (active)
16 | N#Cc1c(-c2ccccc2)nc(SCc2cccc(C(F)(F)F)c2)[nH]c1=O | -14.5%
17 | COc1ccc2c(C#N)c3ccccn3c2c1 | 66.3% (active)
18 | O=C(CSc1cccc2cccnc12)Nc1ccc(S(=O)(=O)N2CCOCC2)cc1 | 104% (active)
19 | CC1(C)N=C(N)N=C(N)N1c1ccc(OCCCOc2ccccc2)c(Cl)c1 | 59.9% (active)
20 | Cc1cccc(NC(=O)CCNC(=O)c2ccc(Br)cc2)c1C | -6.4%
21 | CC(=O)N1c2ccc(S(=O)(=O)N3CCC(C(=O)Nc4cccc(C)n4)CC3)cc2CC1C (centres undefined) | 40.5%
22 | CC(=O)NC(c1ccc(C)cc1)c1cc(Cl)c2cccnc2c1O (centres undefined) | 77.9% (active)
23 | O=C(Nc1cccc(-c2ccc(N3CCCCC3)nn2)c1)C(F)(F)F | -90.7%
24 | N#Cc1c2ccc(O)cc2n2ccccc12 | 70% (active)

Row | SMILES | inhibition
25 | COc1cccc(/C=C/c2ccc3cccc(O)c3n2)c1OC | -20%
26 | Cc1oc2c(c1C(=O)c1ccccc1)C(=O)C(=O)c1ccccc1-2 | 104% (active)
27 | COc1ccc(O)c(-c2[nH]ncc2C(=O)c2ccccc2)c1 | 9.4%
28 | COc1cccc(C(C)NC(=O)Nc2ccccc2Cl)c1 (centres undefined) | 37.3%
29 | c1ccc2c(c1)ncn2-c1ccc(-c2ccnc(-c3ccncc3)n2)cc1 | 59.7% (active)
30 | COc1cc(/C=N/NC(=O)c2cc3c(ccc4ccccc43)o2)cc(OC)c1O | 36.5%
31 | CCCOc1ccc(/C=N/NC(=S)Nc2ccccc2[N+](=O)[O-])c(O)c1 | 15.1%
32 | COc1ccc2c(C(=O)CCl)c[nH]c2c1 | 66.7% (active)
33 | O=C(Nc1nnc(-c2ccc(Cl)s2)o1)C1CC1 | -5.5%
34 | COc1ccc(-c2[nH]ncc2-c2ccc3c(c2)OCCO3)c(O)c1 | 102% (active)
35 | COc1ccc(-n2c(C)cc(C(=O)CSc3nnc(-c4cccs4)o3)c2C)cc1 | 71.7% (active)
36 | O=[N+]([O-])c1ccc(O)c(/C=N/NC(=S)Nc2ccc(Cl)cc2Cl)c1 | 105% (active)
37 | CCOC(=O)C1=C(Cc2ccc(C)cc2)C(=O)c2ccccc2C1=O | 61.3% (active)
38 | O=C(Cn1ncc(Cl)c(Cl)c1=O)N1CCc2ccccc21 | 73% (active)
39 | Fc1cc(F)c2nc(Nc3nc4c(F)cccc4s3)sc2c1 | -17.5%
40 | Cn1c(=O)[nH]c(=O)c2c1nc([N+](=O)[O-])n2Cc1ccccc1 | 104% (active)
41 | COc1ccc(OC)c(NC(=O)CSc2ncnc3c2cnn3-c2ccccc2Cl)c1 | 36.9%
42 | COc1ccc2c(C)nc(Nc3nc(-c4ccccc4)cc(=O)[nH]3)nc2c1 | 42.1%
43 | O=C(Nc1ccc(Cl)cc1)c1ccc(CN2CCc3ccccc3C2)cc1 | 23.1%
44 | CC(=O)c1cccc(NS(=O)(=O)c2ccc(NC(=O)N3CCCCC3)cc2)c1 | 19.3%
45 | COc1ccc(-c2cn[nH]c2-c2ccc(OCc3ccccc3F)cc2O)cc1OC | -1.5%
46 | S=c1[nH]nc(-c2cc(-c3ccccc3)n[nH]2)n1/N=C/C(Br)=C/c1ccccc1 | 105% (active)
47 | COc1cccc(NC(=O)CCC2CCN(C(=O)c3cncs3)CC2)c1 | 4.6%
48 | CCOC(=O)c1cc(-c2ccccc2)sc1NC(=O)c1cc(OC)c(OC)c(OC)c1 | -26.7%

Row | SMILES | inhibition
49 | O=C(N/N=C\c1ccc([N+](=O)[O-])s1)C1COc2ccccc2O1 (centres undefined) | 17.5%
50 | O=c1nc(/C=C/c2cc([N+](=O)[O-])ccc2Cl)cc(C(F)(F)F)[nH]1 | -16.6%
51 | CCCCN(CC)S(=O)(=O)c1ccc(C(=O)Nc2nnc(-c3ccccc3Cl)o2)cc1 | 59.6% (active)
52 | O=C1C(=O)c2ccc(-c3ccccc3)cc2-c2ccccc21 | 102% (active)
53 | COC(=O)c1sccc1NC(=O)CSc1ccccc1NS(=O)(=O)c1ccc(Br)cc1 | 26.3%
54 | CC(C)(C)OC(=O)NCCc1nnc(S(=O)(=O)Cc2ccc(Cl)cc2Cl)o1 | 45.3%
55 | COc1ccc(C(=O)NC2CCCc3c2cnn3-c2ccccc2F)cc1OC (centres undefined) | 33.4%
56 | CC(=O)c1c(C)[nH]c(C(=O)OCC(=O)Nc2sc3c(c2C#N)CCCC3)c1C | 58.6% (active)
57 | O=C(NC(=C(Cl)Cl)S(=O)(=O)c1ccc(Cl)cc1)c1ccccc1 | 97.1% (active)
58 | O=C(Nc1ccc(Cl)cn1)C1CCN(c2ncnc3c2nc2n3CCCCC2)CC1 | 76.4% (active)
59 | CCC(=O)N1CCN(c2ccc(NC(=O)c3cc4ccccc4o3)cc2Cl)CC1 | 101% (active)
60 | CSc1cccc(NS(=O)(=O)c2ccc3c(c2)CCN3C(C)=O)c1 | 25%
61 | COc1ccc(-c2csc3ncnc(NCCCO)c23)cc1 | 60.7% (active)
62 | O=C(/C=C/c1ccco1)Oc1cc(Br)cc(/C=N/NC(=O)c2ccccc2O)c1 | 44.6%
63 | CCC(Cc1ccccc1)NS(=O)(=O)c1ccc2c(c1)NC(=O)C(C)S2 (centres undefined) | -1.2%
64 | COc1ccc(-[n+]2c(C)cc(/C=C3\Sc4ccccc4N3C)cc2C)cc1 | 67% (active)
65 | CCOc1cc(Br)cc(/C=N/NC(=O)c2cccnc2)c1O | 69.2% (active)
66 | COc1ccc(CNC(=O)c2c(C)oc3c2C(=O)c2ccccc2C3=O)cc1 | 100% (active)
67 | CC(=O)NC(c1ccc(Cl)cc1Cl)c1ccc2cccnc2c1O (centres undefined) | 15.6%
68 | O=C(O)CCC(=O)Nc1cccc(-c2csc(-c3ccccc3)n2)c1 | 41.9%
69 | O=C1/C(=C\c2cccnc2)CN(Cc2ccccc2)C/C1=C\c1cccnc1 | 107% (active)
70 | COc1cc(CNc2ccc3[nH]c(=O)[nH]c3c2)ccc1OCc1ccc(F)cc1Cl | 28.6%
71 | O=C(Nc1nnc(-c2cccs2)o1)c1cccc(Oc2ccccc2)c1 | 103% (active)
72 | Cc1nc2c(Br)cc(Br)cc2cc1O | 8.1%

Row | SMILES | inhibition
73 | COc1ccc(NS(=O)(=O)c2ccc3oc(SC(C)C(N)=O)nc3c2)cc1 (centres undefined) | 2.2%
74 | COc1ccc(/C=C2/SC(=S)N(CCC(=O)O)C2=O)cc1 | 36%
75 | O=C(CCl)Nc1c2c(nn1-c1ccccc1)CSC2 | -6.5%
76 | CN(Cc1ccc(F)cc1)S(=O)(=O)c1nnc(NC(=O)c2ccccc2)s1 | 21%
77 | O=C(CCl)N(c1ccccc1)c1c[nH]c2ccccc12 | 103% (active)
78 | COc1ccccc1N1CCN(C(=S)Nc2ccc3nc(N4CCOCC4)cc(C)c3c2)CC1 | 38.6%
79 | O=[N+]([O-])c1cc(Br)c(O)c(/C=N/Nc2nc3ccccc3s2)c1 | 79.2% (active)
80 | Cc1nc([N+](=O)[O-])c(Br)n1Cc1ccccc1 | 22.9%
81 | O=C(CN1C(=O)c2ccccc2S1(=O)=O)N1CCc2ccccc21 | 70.7% (active)
82 | C/C(=N\NC(=O)c1cc(Br)ccc1O)c1ccccn1 | 25.1%
83 | Cc1ccc(N(C(=O)CCl)C(C(=O)NC2CCCCC2)c2cccnc2)cc1C (centres undefined) | 79.9% (active)
84 | Cc1cc(OCc2ccc(C(=O)Nc3ccc(C(=O)O)cc3)o2)ccc1Cl | -32.8%
85 | CCN(CCn1cccn1)C(=O)CC1C(=O)NCCN1CCc1ccccc1 (centres undefined) | 50.2% (active)
86 | CCN1C/C(=C/c2ccc(OC)c(O)c2)C(=O)/C(=C/c2ccc(OC)c(O)c2)C1 | 101% (active)
87 | O=C(c1ccccc1)N1CCSc2sccc2C1=O | 52.7% (active)
88 | Cc1ccc(S(=O)(=O)/C(=C/Cl)NC(=O)c2ccccc2)cc1 | 11.6%
89 | COc1cccc(C(=O)Nc2ccc(Oc3cccc(C(F)(F)F)c3)nc2)c1 | 53.3% (active)
90 | NC(=S)n1[nH]c(-c2ccc([N+](=O)[O-])cc2)c(N=Nc2cccc([N+](=O)[O-])c2)c1=O | 86.6% (active)
91 | CC(=O)c1cccc(Nc2ncnc3ccc(Br)cc23)c1 | 60.8% (active)
92 | COc1ccc(/C=C2\Sc3ccc(C(=O)N4CCN(Cc5ccccc5)CC4)cc3N(C)C2=O)cc1OC | 59.1% (active)
93 | CC(C(=O)Nc1cccc([N+](=O)[O-])c1)N(c1ccccc1)S(C)(=O)=O (centres undefined) | -12.9%
94 | Cc1onc(-c2c(F)cccc2Cl)c1C(=O)Nc1nnc(C(F)(F)F)s1 | 48.9%
